Reference: PubChem BioAssay (NCI)
This is part of a sample that, as a whole, favours compounds with a hit. Of some 79,000 tested, about 15% had one in any assay. The source made the active and inactive calls. Rule as the data show it: active = growth inhibition above about 70%; inactive = the rest.

How the values were obtained:
[1] = NCI Yeast Anticancer Drug Screen. Data for the rad50 strain (AID 155);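 also: 0% = growth of vehicle-only cultures of the same strain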; conditions: S. cerevisiae rad50 strain growth inhibition, stronger effect = higher value
Procedure, shortened: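 Cells are treated with compound, grown, and their growth is then scored against vehicle-only cultures of the same repair-deficient yeast strain.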

[2] = NCI Yeast Anticancer Drug Screen. Data for the mec2-1 strain (AID 157); conditions: S. cerevisiae mec2-1 strain, stronger effect = higher value
Procedure, shortened: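 Strain: mec2-1 (DNA repair/cell cycle alteration). Compound exposure, then growth measured; inhibition expressed relative to vehicle.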

[3] = NCI Yeast Anticancer Drug Screen. Data for the sgs1 mgt1 strain (AID 161);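 also: 0% = growth of cultures given vehicle only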; conditions: S. cerevisiae sgs1 mgt1 strain, stronger effect = higher value
Procedure, shortened: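 Mutant yeast exposed to compound; growth scored against vehicle-only wells.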

[4] = NCI Yeast Anticancer Drug Screen. Data for the cln2 rad14 strain (AID 165);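 also: 0% = growth equal to vehicle treated cultures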; conditions: S. cerevisiae cln2 rad14 strain, stronger effect = higher value
Procedure, shortened: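 Compounds are applied to the cln2 rad14 yeast strain, and growth is then compared with that of vehicle-treated cultures to give inhibition.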

[5] = NCI Yeast Anticancer Drug Screen. Data for the bub3 strain (AID 167); conditions: S. cerevisiae bub3 mutant strain, stronger effect = higher value
Procedure, shortened: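 Part of a panel of yeast mutants defective in DNA damage repair or cell cycle regulation. Each strain is grown with compound, and inhibition is calculated relative to solvent-treated cultures.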

[6] = NCI Yeast Anticancer Drug Screen. Data for the mlh1 rad18 strain (AID 175); conditions: S. cerevisiae mlh1 rad18 strain growth inhibition, stronger effect = higher value
Procedure, shortened: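 Read-out is yeast growth inhibition, calculated against vehicle-only controls. The compound was applied to a strain engineered with DNA damage repair alterations.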

[7] = at 5.0 µM (retest, dose inferred, filed as 0.5)
[8] = at 50.0 µM (retest, dose inferred, filed as 5.0)

Measured: growth inhibition

CC1=CC(=O)c2c(O)cccc2C1=O
active: [1]; [8] 100% | [1]; at 50.0 µM 85.8% | [2]; [8] 99% | [2]; at 50.0 µM 90.1% | [3]; [8] 99% | [3]; at 50.0 µM 92% | [4]; [8] 99% | [4]; at 50.0 µM 90.3% | [5]; [8] 99% | [5]; at 50.0 µM 90.5% | [6]; [8] 98% | [6]; at 50.0 µM 89%
inactive: [1]; [7] 18% | [2]; [7] 29% | [3]; [7] 19% | [4]; [7] 7% | [5]; [7] 23% | [6]; [7] 30%

O=C(OCCl)c1ccccc1
inactive: [1]; [7] 11% | [1]; [8] -4% | [1]; at 50.0 µM 3.9% | [2]; [7] -1% | [2]; [8] -2% | [2]; at 50.0 µM -5.6% | [3]; [7] -4% | [3]; [8] 1% | [3]; at 50.0 µM 13.5% | [4]; [7] 7% | [4]; [8] -4% | [4]; at 50.0 µM 45.5% | [5]; [7] 8% | [5]; [8] 13% | [5]; at 50.0 µM -7.7% | [6]; [7] 6% | [6]; [8] 5% | [6]; at 50.0 µM 15.7%

[C-]#[O+].[C-]#[O+].[CH3][Sn]([CH3])[c]1ccccc1.[Fe+5].[c-]1[c-][c-][cH-][c-]1
active: [1]; [8] 82% | [1]; at 50.0 µM 95.3% | [2]; [8] 87% | [2]; at 50.0 µM 98% | [3]; [8] 88% | [3]; at 50.0 µM 94.7% | [4]; [8] 85% | [4]; at 50.0 µM 95.3% | [5]; [8] 90% | [5]; at 50.0 µM 98% | [6]; [8] 90% | [6]; at 50.0 µM 94%
inactive: [1]; [7] 7% | [2]; [7] 4% | [3]; [7] 9% | [4]; [7] -8% | [5]; [7] -7% | [6]; [7] 7%

ClC1CCCCC1[Se](Cl)(Cl)C1CCCCC1Cl (stereo not given)
inactive: [1]; [7] 34% | [2]; [7] 45% | [3]; [7] 12% | [4]; [7] -15% | [5]; [7] 8% | [6]; [7] 43%
active: [1]; [8] 98% | [1]; at 50.0 µM 99% | [2]; [8] 100% | [2]; at 50.0 µM 98.7% | [3]; [8] 99% | [3]; at 50.0 µM 99.5% | [4]; [8] 99% | [4]; at 50.0 µM 97.9% | [5]; [8] 99% | [5]; at 50.0 µM 95.6% | [6]; [8] 99% | [6]; at 50.0 µM 98.8%

CC12CCC3C(CCC4Cc5nc6nnnn6cc5CC43C)C1CCC2O (stereo not given)
inactive: [1]; [7] 4% | [1]; at 50.0 µM 55% | [2]; [7] 20% | [2]; at 50.0 µM 40.9% | [3]; [7] 14% | [3]; at 50.0 µM 51% | [4]; [7] 4% | [4]; [8] 44% | [4]; at 50.0 µM 29.6% | [5]; [7] 2% | [5]; [8] 38% | [5]; at 50.0 µM 53.8% | [6]; [7] 11% | [6]; at 50.0 µM 47%
active: [1]; [8] 79% | [2]; [8] 71% | [3]; [8] 85% | [6]; [8] 82%

O=C(Nc1ccccc1)c1cc([N+](=O)[O-])ccc1O.[Ni]
active: [3]; [8] 100% | [3]; at 50.0 µM 77.5% | [4]; [8] 100% | [5]; [8] 99%
inactive: [1]; [7] 51% | [1]; [8] 45% | [1]; at 50.0 µM 69.3% | [2]; [7] 34% | [2]; [8] 37% | [2]; at 50.0 µM 57.6% | [3]; [7] 34% | [4]; [7] 46% | [4]; at 50.0 µM 33.5% | [5]; [7] 54% | [5]; at 50.0 µM 59.8% | [6]; [7] 38% | [6]; [8] 36% | [6]; at 50.0 µM 52.3%

COc1ccc(Br)c(/C=C/[N+](=O)[O-])c1
active: [1]; [8] 90% | [1]; at 50.0 µM 99.5% | [2]; [8] 96% | [2]; at 50.0 µM 99.7% | [3]; [8] 82% | [3]; at 50.0 µM 99.7% | [5]; [8] 92% | [5]; at 50.0 µM 95.5% | [6]; [8] 96% | [6]; at 50.0 µM 87.8%
inactive: [1]; [7] 23% | [2]; [7] 11% | [3]; [7] 16% | [4]; [7] 0% | [4]; [8] 65% | [4]; at 50.0 µM 11.7% | [5]; [7] 5% | [6]; [7] 6%

COc1ccc(/C=C(\C)[N+](=O)[O-])cc1OC
active: [1]; [8] 97% | [1]; at 50.0 µM 90.1% | [2]; [8] 99% | [2]; at 50.0 µM 92% | [3]; [8] 99% | [3]; at 50.0 µM 91% | [4]; [8] 98% | [4]; at 50.0 µM 87.3% | [5]; [8] 98% | [5]; at 50.0 µM 93.8% | [6]; [8] 99% | [6]; at 50.0 µM 93%
inactive: [1]; [7] 53% | [2]; [7] 41% | [3]; [7] 55% | [4]; [7] 26% | [5]; [7] 42% | [6]; [7] 58%

C[N+](C)(C)CC1CCCc2ccccc2C1=O (stereo not given)
active: [1]; [8] 90% | [1]; at 50.0 µM 88% | [2]; [8] 97% | [2]; at 50.0 µM 85.9% | [3]; [8] 88% | [3]; at 50.0 µM 91.3% | [4]; at 50.0 µM 81% | [5]; [8] 99% | [5]; at 50.0 µM 88.1% | [6]; [8] 98% | [6]; at 50.0 µM 90.5%
inactive: [1]; [7] 22% | [2]; [7] 20% | [3]; [7] 17% | [4]; [7] 6% | [4]; [8] 43% | [5]; [7] 32% | [6]; [7] 30%

S=C=[N][Sn]([N]=C=S)([c]1ccccc1)[c]1ccccc1.c1ccc2nc(-c3ccc4ccccc4n3)ccc2c1
active: [1]; [7] 72% | [1]; [8] 98% | [1]; at 50.0 µM 89.3% | [2]; [8] 99% | [2]; at 50.0 µM 91.2% | [3]; [7] 84% | [3]; [8] 99% | [3]; at 50.0 µM 91.5% | [4]; [8] 99% | [4]; at 50.0 µM 90.8% | [5]; [7] 85% | [5]; [8] 99% | [5]; at 50.0 µM 90% | [6]; [7] 77% | [6]; [8] 98% | [6]; at 50.0 µM 77.5%
inactive: [2]; [7] 65% | [4]; [7] 51%
